Experimental data published in PubChem BioAssay (NCATS).
Inconclusive results are not listed. Activity calls are given as the source filed them. Unless noted, the call rests on the fitted dose curve; in most records, active means well fitted curve in the direction sought with a large enough effect; inconclusive means small, poorly fitted or top-dose-only effect, or another doubt; inactive means no such curve, though single readings can be large; an effect the other way counts as inactive or inconclusive.

What was measured:
[1] = Cell Viability - BJ (AID 421; calls by dose curve;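 further: potency means the concentration at half of the fitted maximal effect; cells exposed to compound for 40 hours at 37 °C before readout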); conditions: BJ fibroblast viability, qHTS
Summary of the method: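 Cytotoxicity in human BJ foreskin fibroblasts is scored as loss of cellular ATP after a 40-hour exposure, measured by luciferase luminescence. Controls are DMSO and 100 uM tamoxifen.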

[2] = Cell Viability - Jurkat (AID 426;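 active means dose-dependent loss of cell ATP signal giving a full or clear fitted curve, ranked by lower potency value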; further: potency means the concentration at half of the fitted maximal effect); conditions: qHTS
Summary of the method: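 Seed 5000 Jurkat E6-1 cells/well; add compound; incubate 40 hr at 37 °C; add CellTiter-Glo; wait 20 min at room temperature; read luminescence. Fit concentration-response with Hill equation for AC50.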

[3] = Cell Viability - Hek293 (AID 427;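 active means compounds whose dose-response curve shows a full or clear partial loss of cell viability, called from curve shape rather than a numeric limit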;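 further: potency means the concentration at half of the fitted maximal effect; cells exposed to compound for 40 hours at 37 °C before reading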); conditions: qHTS
Summary of the method: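 qHTS, human embryonic kidney (adenovirus-transformed) cells; 40 hr cpd, 37 °C; CellTiter-Glo ATP luminescence. Norm: DMSO = 0, 100 uM tamoxifen = 100% inhibition. Hill-fit AC50.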

[4] = Cell Viability - HepG2 (AID 433; calls by dose curve;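 further: potency means the concentration at half of the fitted maximal effect; potency for ATP loss meaning cytotoxicity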); conditions: qHTS
Summary of the method: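 HepG2 cells, 1500 per well, treated 40 hr at 37 °C in complete medium; viability from intracellular ATP by CellTiter-Glo luminescence. Normalized to DMSO and 100 uM tamoxifen; AC50 from Hill fit of qHTS concentration-response.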

[5] = Cell Viability - MRC5 (AID 434; calls by dose curve;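 further: potency means the concentration at half of the fitted maximal effect; potency reflects cytotoxicity seen as loss of intracellular ATP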); conditions: MRC5 lung fibroblast viability, qHTS
Summary of the method: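 MRC5 normal human lung fibroblasts, 1500 cells/well, exposed to compound for 40 hr at 37 C. Cellular ATP was read by CellTiter-Glo luminescence; data normalized to DMSO and 100 uM tamoxifen, with AC50 from Hill fits.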

[6] = Cell Viability - SK-N-SH (AID 435; calls by dose curve;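 further: potency means the concentration at half of the fitted maximal effect; compound exposure lasted 40 h at 37 °C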); conditions: SK-N-SH neuroblastoma cell viability qHTS
Summary of the method: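 SK-N-SH neuroblastoma cells (1500/well) treated 40 h at 37 °C in complete medium; viability read as cellular ATP by CellTiter-Glo luminescence. Normalized to DMSO and 100 uM tamoxifen; AC50 from Hill fits of qHTS concentration-response.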

[7] = target: Mitogen-activated protein kinase 10 (Mus musculus) (UniProt Q61831); test: JNK3 AlphaScreen Assay (AID 530; active means well fitted curve in either direction with a large enough effect, not every such curve was filed as active;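 further: kinase came from lysate of stimulated human HepG2 cells; signal reports phosphorylation of biotinylated GST-cJun 1-79 at Ser73 with 10 µM ATP; on the % scale 0 is the no-effect control and ±100 the full control effect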); conditions: JNK3 lysate, c-Jun phosphorylation; series mostly up to 57.1 µM
Summary of the method: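 qHTS format: compounds tested as titrations against IL-1beta/TNF-alpha-activated HepG2 lysate JNK3 with biotin-GST-cJun substrate and 10 uM ATP at room temperature. Loss of anti-phospho-cJun AlphaScreen signal indicates inhibition.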

[8] = Cell Viability - N2a (AID 540); conditions: N2a mouse neuroblastoma cell viability; activity change, negative = cytotoxicity: at 92.2 µM (top of the series);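 further: plate controls were DMSO alone for no effect and tamoxifen control for full effect; nearly all actives have a fitted effect of over 45% in size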
Summary of the method: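 First, 1500 N2a cells per well incubate 5 hr at 37 °C; next, compounds are added and incubated 40 hr at 37 °C; finally CellTiter-Glo is added and luminescence read after 20 min, with AC50 derived by Hill modeling.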

[9] = Cell Viability - NIH 3T3 (AID 541); conditions: NIH 3T3 cell viability, qHTS; activity change, negative = cytotoxicity: at 92.2 µM (top of the series);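 further: plate controls were DMSO alone for no effect and tamoxifen positive control for full effect; nearly all actives have a fitted effect of over 25% in size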
Summary of the method: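 AC50 values reflect concentration-dependent loss of intracellular ATP in NIH 3T3 cells after 40 hr treatment in complete culture medium, quantified by luciferase-based luminescence.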

[10] = Cell Viability - HUV-EC-C (AID 542); conditions: HUV-EC-C endothelial cell viability, qHTS; series mostly up to 92.2 µM; further: on the % scale 0 is the no-effect control and ±100 the full control effect; nearly all actives have a fitted effect of over 35% in size
Summary of the method: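 Decrease in cellular ATP, quantified by luciferase luminescence, reflects toxicity in normal human vascular endothelial HUV-EC-C cells given compound for 40 hr in complete culture medium. Values are AC50s from concentration-response curves.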

[11] = Cell Viability - H-4-II-E (AID 543); conditions: H-4-II-E rat hepatoma viability; series mostly up to 92.2 µM; further: on the % scale 0 is the no-effect control and ±100 the full control effect; nearly all actives have a fitted effect of over 35% in size
Summary of the method: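 Here, cytotoxicity is measured in the rat hepatoma line H-4-II-E as loss of intracellular ATP after 40 hr compound treatment, detected by luciferase luminescence.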

[12] = Cell Viability - SH-SY5Y (AID 544); conditions: SH-SY5Y neuroblastoma cell viability; viability change, negative = cytotoxic: at 92.2 µM (top of the series); further: nearly all actives have a fitted effect of over 55% in size
Summary of the method: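 Cytotoxicity is scored as a concentration-dependent fall in intracellular ATP in human SH-SY5Y cells treated 40 hr in complete culture medium. Potency is expressed as AC50 from a Hill equation fit.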

[13] = Cell Viability - Mesenchymal (AID 546); conditions: mesenchymal cells viability, qHTS; series mostly up to 91.7 µM;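 further: cells exposed to compound for 40 hours before reading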
Summary of the method: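 Human kidney mesenchymal cells from normal renal glomeruli, 1000 cells/well, rested 5 hr at 37 °C, then treated 40 hr at 37 °C in complete medium. Cellular ATP read by CellTiter-Glo luminescence; AC50 from Hill-equation fits.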

[14] = Cellular Toxicity (caspase-3) HepG2 (AID 654); conditions: HepG2 caspase-3 activation, luminescence; series mostly up to 92.2 µM;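 further: cells exposed to compound for 16 hours before reading; 0% = DMSO alone and 100% = caspase signal from 100 µM tamoxifen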
Summary of the method: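 qHTS, HepG2, 1500 cells/well, complete medium; cpd 16 h 37 °C; Caspase-Glo 3/7, 20 min RT; lum. Norm: DMSO vs 100 uM tamoxifen; AC50 Hill fit.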

[15] = Cellular Toxicity (caspase-3) Jurkat (AID 655); conditions: Jurkat caspase-3 activation, luminescence; caspase-3 activation: at 92.2 µM (top of the series), DMSO = 0%, tamoxifen = 100%;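 further: cells exposed to compound for 16 h at 37 °C before reading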
Summary of the method: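 Jurkat cells (5000/well) in complete medium exposed 16 h at 37 C; caspase-3/7 activity read by Caspase-Glo luminescence after 20 min at room temperature. Normalized to DMSO and 100 uM tamoxifen; AC50 from Hill fits.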

[16] = Cellular Toxicity (caspase-3) HUV-EC-C (AID 656); conditions: HUV-EC-C cells, caspase-3 activation (apoptosis), vehicle = 0, 100 µM tamoxifen = 100%; series mostly up to 92.2 µM
Summary of the method: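 HUV-EC-C cells (1000/well) in complete medium, compound-treated 16 h at 37 °C; caspase-3/7 activity read by Caspase-Glo 3/7 luminescence. Normalized to DMSO (basal) and 100 uM tamoxifen (100%); AC50 from Hill-equation concentration-response fits.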

[17] = Cellular Toxicity (caspase-3) SHSY5Y (AID 657); conditions: SH-SY5Y caspase-3 activation, DMSO zero, 10 µM staurosporine = 100%; series mostly up to 91.7 µM
Summary of the method: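 SH-SY5Y human neuroblastoma cells, 1500/well, exposed to compound for 16 hours at 37 °C in complete medium. Caspase-3/7 activity read by Caspase-Glo luminescence after 1 hr at room temperature, normalized to DMSO and 10 uM staurosporine; AC50 from Hill fit.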

[18] = Cellular Toxicity (caspase-3) BJ (AID 658); conditions: BJ fibroblasts, luminescence, normalized: DMSO 0%, staurosporine 100%; series mostly up to 91.7 µM
Summary of the method: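 BJ human foreskin fibroblasts, 1000 cells/well, treated 16 hours at 37 °C in complete medium; caspase 3/7 activity by Caspase-Glo luminescence after 1 hr at room temperature. Normalized to DMSO and 10 uM staurosporine; AC50 from Hill fits.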

[19] = Cellular Toxicity (caspase-3) MRC-5 (AID 659); conditions: MRC-5 cells, luminescence, normalized: DMSO 0%, 10 µM staurosporine 100%; series mostly up to 91.7 µM
Summary of the method: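 MRC-5 human normal lung fibroblasts, 1500 cells/well, treated 16 h at 37 °C in complete medium. Caspase 3/7 measured by Caspase-Glo luminescence after 1 h at room temperature. Normalized to DMSO and 10 uM staurosporine; AC50 from Hill fit.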

[20] = Cell Viability - Renal Proximal Tubule (AID 545); conditions: renal proximal tubule cells viability, primary cells of rat origin; series mostly up to 91.7 µM; further: nearly all actives have a fitted effect of over 40% in size
Summary of the method: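 Rat renal proximal tubule primary cells, 1000/well, exposed to compounds for 40 hr at 37 °C in complete medium; cellular ATP read by CellTiter-Glo luminescence. AC50 from concentration-response fitted with standard Hill equation.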

O=C1OC(=O)c2c(Br)c(Br)c(Br)c(Br)c21
inactive: Potency [1] > 92 µM | Potency [2] > 92 µM | Potency [3] > 92 µM | Potency [4] > 92 µM | Potency [5] > 92 µM | Potency [6] > 92 µM | outcome [7] | activity change, negative = cytotoxicity [8] -3.13% | Potency [9] | Potency [10] | Potency [11] | Potency [12] | Potency [13] | Potency [14] | caspase-3 activation [15] -0.0657% | outcome [16] | outcome [17] | outcome [18] | outcome [19]

Nc1nc(CC(=O)O)cs1
inactive: Potency [1] > 92 µM | Potency [2] > 92 µM | Potency [3] > 92 µM | Potency [4] > 92 µM | Potency [5] > 92 µM | Potency [6] > 92 µM | outcome [7] | activity change, negative = cytotoxicity [8] 6.3% | Potency [9] | Potency [10] | Potency [11] | Potency [12] | Potency [13] | Potency [14] | caspase-3 activation [15] 0.779% | outcome [16] | outcome [17] | outcome [19]

CCc1ccccc1O
inactive: Potency [1] > 92 µM | Potency [2] > 92 µM | Potency [3] > 92 µM | Potency [4] > 92 µM | Potency [5] > 92 µM | Potency [6] > 92 µM | outcome [7] | activity change, negative = cytotoxicity [8] 2.33% | Potency [9] | Potency [10] | Potency [11] | Potency [12] | Potency [13] | Potency [14] | caspase-3 activation [15] 0.741% | outcome [16] | outcome [17] | outcome [19]

Cc1ccc2ncccc2c1
inactive: Potency [1] > 92 µM | Potency [2] > 92 µM | Potency [3] > 92 µM | Potency [4] > 92 µM | Potency [5] > 92 µM | Potency [6] > 92 µM | outcome [7] | activity change, negative = cytotoxicity [8] 3.92% | Potency [9] | Potency [10] | Potency [11] | Potency [12] | Potency [13] | Potency [14] | caspase-3 activation [15] 0.555% | outcome [16] | outcome [17] | outcome [18] | outcome [19]

CC(=O)c1cc(C)oc1C
inactive: Potency [1] > 92 µM | Potency [2] > 92 µM | Potency [3] > 92 µM | Potency [4] > 92 µM | Potency [5] > 92 µM | Potency [6] > 92 µM | outcome [7] | activity change, negative = cytotoxicity [8] -1.61% | Potency [9] | Potency [10] | Potency [11] | Potency [12] | Potency [13] | Potency [14] | caspase-3 activation [15] 0.691% | outcome [16] | outcome [17] | outcome [18]

[O-]/[N+](=N\O)c1ccccc1
inactive: Potency [1] > 92 µM | Potency [2] > 92 µM | Potency [3] > 92 µM | Potency [4] > 92 µM | Potency [5] > 92 µM | Potency [6] > 92 µM | outcome [7] | activity change, negative = cytotoxicity [8] 0.0649% | Potency [9] | Potency [10] | Potency [12] | Potency [20] | Potency [13] | Potency [14] | outcome [16] | outcome [17] | outcome [18] | outcome [19]
